Measurements reported in article PMC4336329 (PLoS ONE, 2015).
Screen size: about 310,000 compounds; about 14,000 (4.5%) showed an effect of 50% or more. Effects have a minus sign here. The entries come from a sample that favours strong results as a whole.

These compounds were tested against human ether-à-go-go-related gene (hERG) potassium channel (human, UniProt Q12809) (assay: primary screen, population patch clamp on CHO cells stably expressing hERG; higher = less effect of the substance).
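Further: peak tail current of the secondary pulse compared with the same well before compound.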

Chain of human ether-à-go-go-related gene (hERG) potassium channel (Q12809 whole entry, looked up): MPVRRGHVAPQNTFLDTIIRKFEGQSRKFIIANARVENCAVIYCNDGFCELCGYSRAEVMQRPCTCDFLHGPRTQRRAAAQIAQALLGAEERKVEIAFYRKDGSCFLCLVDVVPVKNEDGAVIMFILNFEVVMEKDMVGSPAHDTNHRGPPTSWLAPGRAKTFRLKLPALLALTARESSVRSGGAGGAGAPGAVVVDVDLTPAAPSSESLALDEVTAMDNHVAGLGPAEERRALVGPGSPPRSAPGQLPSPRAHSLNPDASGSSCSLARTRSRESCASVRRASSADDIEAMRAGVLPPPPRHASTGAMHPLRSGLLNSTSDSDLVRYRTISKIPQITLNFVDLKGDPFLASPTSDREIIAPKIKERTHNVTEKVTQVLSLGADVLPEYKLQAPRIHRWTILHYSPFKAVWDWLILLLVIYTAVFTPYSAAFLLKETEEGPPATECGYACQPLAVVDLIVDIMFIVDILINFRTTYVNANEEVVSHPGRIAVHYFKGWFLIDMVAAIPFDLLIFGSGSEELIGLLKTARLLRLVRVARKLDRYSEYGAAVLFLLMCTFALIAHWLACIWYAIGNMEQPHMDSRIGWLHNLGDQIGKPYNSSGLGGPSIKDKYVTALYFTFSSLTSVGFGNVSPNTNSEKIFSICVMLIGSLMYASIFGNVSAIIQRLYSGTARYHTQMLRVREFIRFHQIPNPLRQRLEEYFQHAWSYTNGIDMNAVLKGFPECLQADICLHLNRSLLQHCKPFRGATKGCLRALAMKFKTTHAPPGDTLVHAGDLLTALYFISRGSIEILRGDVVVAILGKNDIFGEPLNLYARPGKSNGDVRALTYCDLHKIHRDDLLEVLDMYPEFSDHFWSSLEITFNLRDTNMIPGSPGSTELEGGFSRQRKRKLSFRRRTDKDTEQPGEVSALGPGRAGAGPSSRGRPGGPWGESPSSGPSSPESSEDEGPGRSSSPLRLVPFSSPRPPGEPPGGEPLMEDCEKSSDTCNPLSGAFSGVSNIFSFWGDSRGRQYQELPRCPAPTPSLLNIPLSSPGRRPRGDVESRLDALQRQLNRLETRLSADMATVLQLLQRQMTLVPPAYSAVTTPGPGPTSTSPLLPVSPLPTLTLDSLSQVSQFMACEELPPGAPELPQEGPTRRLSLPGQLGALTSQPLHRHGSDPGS

| SMILES | hERG current change (%, negative = inhibition) at 10uM [%] |
| --- | --- |
| CCCn1c(=O)[nH]c(=O)c2c1nc(-c1ccc(C#N)cc1)n2CCOC | -2.78 |
| CCCc1nnc(SCC(=O)Nc2ccc(OCC)cc2)n1N | -3.79 |
| COc1ccc(C2=NS(=O)(=O)N(C)C(C(=O)NCc3ccccn3)=C2)cc1OC | -4.15 |
| Cc1ccc(S(=O)(=O)N(Cc2cccc(Cl)c2)C(=O)N2CCN(C)CC2)cc1 | 9.85 |
| CCOC(=O)CNC(=O)N(CCOC)CC1CCCN(C2Cc3ccccc3C2)C1 (stereo not drawn) | -28.5 |
| COc1cccc(-c2nnc(SCC(=O)NCc3ccc4c(c3)OCO4)n2Cc2ccco2)c1 | -49.7 |
| O=[N+]([O-])c1ccc(OCCOCCOc2ccc([N+](=O)[O-])cc2)cc1 | -16.6 |
| O=C(c1cc(F)c(F)cc1Cl)N1CCN(c2ccc([N+](=O)[O-])c3ncccc23)CC1 | -67.4 |
| COc1ccc(OC)c(NC(=O)CSc2nc3ccccc3c(=O)n2CC2CCCO2)c1 (stereo not drawn) | -41.2 |
| CCc1n[nH]c(=S)n1/N=C/c1c(C)nn(-c2ccccc2)c1Cl | 21.4 |
| CCOc1ccc(C(=O)Nc2ccccc2N2CCCC2)cc1 | -22.8 |
| CC(C)c1nc2oc3c(N(C)CCO)ncnc3c2c2c1CCC2 | -28.1 |
| C=CCNc1ncnc2c1[nH]c1ccc(Cl)cc12 | -7.82 |
| CCS(=O)(=O)N1CCN(C2CCC(c3ccccc3)CC2)CC1.O=C(O)C(=O)O (stereo not drawn) | -17.2 |
| CCCN1CCN(C(=S)Nc2ccc3nc(N4CCN(CC)CC4)cc(C)c3c2)CC1 | 2.61 |
| CSC1=C(C#N)C(c2ccc(Cl)cc2)C2=C(CC(C)(C)CC2=O)N1 (stereo not drawn) | -6.94 |
| COc1ccccc1Nc1nn2c(=O)c3ccc(C(=O)N4CCCCC4)cc3nc2s1 | 3.25 |
| CCOC(=O)CSc1ccc2nnc(CCNS(=O)(=O)c3ccc(C)cc3)n2n1 | 4.23 |
| CCS(=O)(=O)N1CCN(c2ncnc3sc(C)c(C)c23)CC1 | -53.7 |
| O=C(c1noc2c1CCCC2)N1CCCCC1 | -0.65 |
| Cc1cc(Br)ccc1NS(=O)(=O)c1c(C)[nH]c(=O)[nH]c1=O | 11.6 |

| SMILES | hERG current change (%, negative = inhibition) at 10uM [%] |
| --- | --- |
| Cc1sc2ncnc(N3CCN(S(=O)(=O)c4ccccc4)CC3)c2c1C | -18.6 |
| CCc1ccc2[nH]c(=O)c(-c3ccccc3)c(O)c2c1 | 17.5 |
| O=C(CSc1nc2ccccc2[nH]1)NCc1ccco1 | -1.16 |
| Cc1csc(NC(=O)CSc2nnc(Cc3cccn3C)n2CCc2ccccc2)n1 | -4.35 |
| CCOc1cc(C2C(C(=O)OC)=CN(C3CCCC3)C=C2C(=O)OC)cc(Br)c1O | -1.51 |
| Cc1noc2ncnc(N3CCN(c4ccc(F)cc4)CC3)c12 | -38.3 |
| Cc1cc(NC(=O)CSc2nnc(COc3ccccc3)n2Cc2ccco2)no1 | 2.24 |
| Cc1nc2cc(NS(=O)(=O)c3ccccc3)ccc2n1C | 9.21 |
| CC(=O)NCc1ccc(C(=O)CCl)s1 | -7.15 |
| CCc1cccc(Nc2cc(C)nc3nc(C)nn23)c1 | -25.3 |
| Cn1c(CN2CCN(C(=O)c3ccccc3)CC2)nc2cc([N+](=O)[O-])ccc21 | -67.3 |
| Cc1ccc(OCCCCN2CCc3ccccc3C2)cc1.Cl | -34.9 |
| Nc1c(Cl)ncnc1N/N=C/c1ccc2ccccc2n1 | -11.7 |
| O=C(COC(=O)c1ccc(S(=O)(=O)N2CCCC2)cc1)Nc1ccc(F)cc1F | 9.22 |
| CCOC(=O)C1CCCN(C(=O)/C=C/c2cccc([N+](=O)[O-])c2)C1 (stereo not drawn) | -41.8 |
| Cc1cccc(C(=O)Oc2ccc(/C=N/NC(=O)c3ccc(O)cc3)cc2)c1 | 28.6 |
| COc1ccc(S(=O)(=O)Nc2cccc(S(=O)(=O)NC3=NCCC3)c2)cc1[N+](=O)[O-] | 18.6 |
| CSc1ccc(/C=C/C(=O)NC23CC4CC(CC(C4)C2)C3)cc1 | 14.6 |
| CN(C)CCCNC(=S)Nc1ccc(Br)cc1 | -11.6 |
| COc1cccc(NC(=O)C2CCN(S(C)(=O)=O)CC2)c1 | -7.92 |
| CCOC(=O)C1CCN(S(=O)(=O)c2cccc(-c3cn4cc(C)ccc4n3)c2)CC1 | -3.7 |

| SMILES | hERG current change (%, negative = inhibition) at 10uM [%] |
| --- | --- |
| S=C(NCc1ccco1)Nc1ccc(Cl)cc1Cl | 8.1 |
| Cc1ccc2c(c1)C1CN(C)CCC1N2S(=O)(=O)c1ccc(C(C)C)cc1 (stereo not drawn) | -73.4 |
| CCN1CCN(c2cc(C)c3cc(NC(=O)c4cncc(Br)c4)ccc3n2)CC1 | -51.8 |
| CCCC/C=C1\CCc2c([nH]c3ccccc23)C1=O | 10.1 |
| O=C(O)Cn1nc2c3c(cccc3c1=O)-c1ccccc1-2 | 8.18 |
| N#Cc1cc2c(=O)n3ccccc3nc2n(-c2ccc(Cl)cc2)c1=O | 5.19 |
| CC(/C=C/c1ccccc1)=N\NC(=O)c1ccc2c(c1)OCCO2 | 3.3 |
| O=C(Nc1cc(S(=O)(=O)N2CCCCC2)ccc1Cl)c1ccncc1 | -50.2 |
| Cc1ccccc1S(=O)(=O)Cc1ccc(C(=O)N2CCN(c3ccc(F)cc3)CC2)o1 | -64.3 |
| CCCCNC(=O)c1cn(CC)c2cc(N3CCN(C(=O)c4ccco4)CC3)c(F)cc2c1=O | -33.8 |
| O=C(Cn1c(-c2ccccc2)noc1=O)NCc1ccccc1 | 6.47 |
| CCCCCc1nc2ccccc2c(=O)n1-c1ccccc1[N+](=O)[O-] | -24.5 |
| O=C1CC2(CCN(C(=O)c3ccccc3Cl)CC2)Oc2ccccc21 | -72.7 |
| CCOC(=O)c1c(NC(=O)COc2ccccc2OCC)sc2c1CC(C)(C)NC2(C)C | 13.3 |
| Cc1ccc(-c2nnc(N3CCN(CCO)CC3)c3ccccc23)cc1 | -58.4 |
| CCN(CC)CCCn1c(=S)[nH]c2cc(Cl)ccc2c1=O | -68.7 |
| O=C(NCC1CCCN(Cc2cccc(C(F)(F)F)c2)C1)c1ccc(F)cc1 (stereo not drawn) | -58.2 |
| Cc1ccc(C)c(NC(=O)C2CCC(C)(C(=O)O)C2(C)C)c1 (stereo not drawn) | -18.4 |
| Cc1cc(N2CCN(C(=O)c3ccco3)CC2)n2ncc(-c3ccccc3)c2n1 | -50.5 |
| CCCn1c2ccccc2c2cnn(CC(=O)NCCCN3C(C)CCCC3C)c(=O)c21 (stereo not drawn) | -41.8 |
| O=S(=O)(c1ccc2c(c1)OCCO2)N1CCC(n2nnc3cc(C(F)(F)F)ccc32)CC1 | -16.4 |

| SMILES | hERG current change (%, negative = inhibition) at 10uM [%] |
| --- | --- |
| COc1ccc2cc(CCNC(=O)c3cccc([N+](=O)[O-])c3)c(=O)[nH]c2c1 | -79.2 |
| Cc1cccc(C(=O)Oc2ccc(/C=N/NC(=O)c3ccncc3)cc2)c1 | 3.1 |
| COc1ccc(-n2c(O)c(C=NCCCn3ccnc3)c(=O)[nH]c2=O)cc1 | 14.1 |
| COC(=O)c1[nH]c(C)c(/C(O)=C2\C(=O)C(=O)N(CCN3CCOCC3)C2c2ccc(C)o2)c1C (stereo not drawn) | -6.49 |
| CN1CCN(c2ccc(Cl)cc2NC(=O)c2ccc(=O)n(C)n2)CC1 | -58.3 |
| N#C/C(=C\c1ccc(C#N)cc1)C(=O)c1ccccc1 | 10.7 |
| COc1ccccc1Cn1c(=O)c2ccccc2n2c(SCC(=O)N3CCCCC3)nnc12 | 15.2 |
| Cn1c(=NC(=O)COc2ccccc2)sc2ccccc21 | -8.07 |
| CCOC(=O)c1cc(C)n(-c2c(C)n(C)n(-c3ccccc3)c2=O)c1C | 21.6 |
| O=C(COC(=O)c1cc(=O)[nH]c2ccccc12)Nc1ccc(Cl)cn1 | 6.92 |
| CCCCn1c(-c2ccco2)nc2ccccc2c1=O | -12.2 |
| CCc1nc2ccc(C(=O)NCCCN3CCN(c4ccc(F)cc4)CC3)cc2nc1CC | -66.4 |
| COc1ccc(CCC(=O)Nc2ccc(N3CCOCC3)cc2)cc1 | -12.9 |
| Cc1nn(CC#N)c(=O)n1-c1ccccc1 | 8.38 |
| c1ccc(-c2oc3ncnc(NCCCN4CCOCC4)c3c2-c2ccccc2)cc1 | -87.1 |
| CCOC(=O)c1ccc2ncc(C(=O)OCC)c(NCc3ccco3)c2c1 | -24.7 |
| Cc1[nH]c2ccc(Cl)cc2c(=O)c1CN1CCCC1 | 1.86 |
| FC(F)Oc1ccc(NC(=S)N2CCN(Cc3ccccc3)CC2)cc1 | -56 |
| N/C(=N\O)c1ccc([N+](=O)[O-])s1 | 11 |
| CCOC(=O)Cc1csc(NC(=O)CC)n1 | 3.71 |
| CN(C)C(C)(C)C#CCCCCC#CC(C)(C)N(C)C | 16.5 |
